Measured values: PubChem BioAssay (NCATS)
“And” between values parts separate entries of the source, which are not always exact repeats. Identical values can stand only once. Inconclusive results are not listed. The source made the active and inactive calls. Unless noted, calls follow the shape of the dose curve; as a rule, active = well fitted curve in the direction sought with a large enough effect; inconclusive = small, poorly fitted or top-dose-only effect, or another doubt; inactive = no such curve, though single readings can be large; an effect the other way counts as inactive or inconclusive.

Experiments:
[1] = S16 Schwann cell PMP22 intronic element beta-lactamase assay (AID 624044; calls by dose curve; also: nearly all actives have a fitted effect of over 15% in size; also: potency is read from the fitted curve at half-maximal effect)
Outline: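 Rat S16 Schwann cells with beta-Lac driven by a PMP22 intronic element, compound-treated 24 h at 37 °C. LiveBLAzer FRET B/G read: 460 nm normalized to potassium clavulanate vs DMSO; 535 nm FRET as viability; concentration-effect curves classified.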

[2] = qHTS assay for small molecule agonists of the antioxidant response element (ARE) signaling pathway (AID 651741; active = well fitted activation curve with a large enough effect in the signal ratio; the % refers to the signal ratio; also: potency is read from the fitted curve at half-maximal effect; as to activation: % of control where 0% means no effect)
Outline: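 Compounds in DMSO are pinned onto HepG2 ARE-bla cells (2,000/well) that were preincubated 5 h; plates stay 16 h at 37 C, then beta-lactamase activity is detected with LiveBLAzer B/G substrate by fluorescence.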

[3] = qHTS assay for small molecule activators of the p53 signaling pathway (AID 651743; active = well fitted activation curve with a large enough effect in the signal ratio, not every such curve was filed as active; the % refers to the signal ratio; also: series mostly up to about 92 µM; % of control where 0% means no effect); details: HCT-116 p53RE-bla, beta-lactamase FRET ratio, 16 h; activation: stronger effect = higher value
Outline: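 Cell-based beta-lactamase reporter (p53 response elements, HCT-116 background). After a 5-hour preincubation, cells received compound for 16 hours at 37 C; substrate development ran 2 hours at room temperature.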

[4] = qHTS assay for small molecule activators of the nuclear factor-kappa B (NF-kB) signaling pathway (AID 651749; active = well fitted activation curve with a large enough effect in the signal ratio; the % refers to the signal ratio; also: series mostly up to about 77 µM; % of control where 0% means no effect); details: NF-kB-bla ME-180 cells, beta-lactamase FRET ratio, 16 h; stronger effect = higher value
Outline: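 Screening used 2,000 ME-180 reporter cells per well exposed to pinned compound (23 nL) or DMSO; after 16 hr at 37C, beta-lactamase expression under NF-kB control was assessed through FRET.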

[5] = qHTS assay for small molecule disruptors of the mitochondrial membrane potential - 1 hr assay (AID 651754; calls by dose curve; also: nearly all actives have a fitted effect of over 35% in size; also: potency is read from the fitted curve at half-maximal effect)
Outline: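 HepG2 cells, attached overnight, were exposed to compound for 1 hr at 37C, then stained 30 min with a potentiometric dye. Ratio of red aggregate (590nm) to green monomer (535nm) fluorescence reports membrane potential; collapse shifts signal toward green.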

[6] = qHTS assay for small molecule disruptors of the mitochondrial membrane potential - 5 hr assay (AID 651755; calls by dose curve; also: nearly all actives have a fitted effect of over 40% in size; also: potency is read from the fitted curve at half-maximal effect)
Outline: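 HepG2 cells, attached overnight at 37C, were exposed to compound or DMSO for 5 hr at 37C, 5% CO2. Mito-MPS dye was then added for 30 min, and fluorescence read at 490/535 nm (monomers) and 540/590 nm (aggregates).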

[7] = qHTS assay for environmental chemicals that activate the Aryl hydrocarbon Receptor (AhR) signaling pathway (AID 651777); details: 1A2-DRE human hepatoma cells, luciferase, 24 h; activation: stronger effect = higher value; also: % of control where 0% means no effect; nearly all actives have a fitted effect of over 15% in size
Outline: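 Following a 24 hr incubation with test chemicals at 37 C and 5% CO2, 1A2-DRE human hepatoma cells received One-Glo reagent; after 30 min at room temperature, luciferase output reflected CYP1A2 induction via AhR.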

[8] = target: Peroxisome proliferator-activated receptor alpha (Homo sapiens) (UniProt Q07869); test: qHTS assay for small molecule agonists of the peroxisome proliferator-activated receptor alpha (PPARalpha) signaling pathway (AID 651778); details: PathHunter PPARalpha complementation, chemiluminescence, 6 h; stronger effect = higher value; also: % of control where 0% means no effect
Chain of Peroxisome proliferator-activated receptor alpha (Homo sapiens) (Q07869 whole entry, looked up): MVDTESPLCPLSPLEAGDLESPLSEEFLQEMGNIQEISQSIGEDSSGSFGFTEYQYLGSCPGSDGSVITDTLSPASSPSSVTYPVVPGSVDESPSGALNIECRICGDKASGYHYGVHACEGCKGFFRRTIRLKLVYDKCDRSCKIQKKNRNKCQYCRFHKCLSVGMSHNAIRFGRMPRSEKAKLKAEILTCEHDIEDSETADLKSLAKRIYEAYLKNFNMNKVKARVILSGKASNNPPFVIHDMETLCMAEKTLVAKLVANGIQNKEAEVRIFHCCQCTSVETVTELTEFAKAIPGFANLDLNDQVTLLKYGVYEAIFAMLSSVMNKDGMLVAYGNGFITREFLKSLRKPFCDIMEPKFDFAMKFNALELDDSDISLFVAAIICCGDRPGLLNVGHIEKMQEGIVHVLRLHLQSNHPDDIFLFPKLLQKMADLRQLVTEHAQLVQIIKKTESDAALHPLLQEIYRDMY
Outline: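 Cells plated at 2,000/well and held overnight at 37 C, 5% CO2, then compound added by pin tool for 6 hr; after PathHunter detection reagent and 60 min at room temperature, chemiluminescence from enzyme complementation was read.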

[9] = qHTS assay for small molecule agonists of the antioxidant response element (ARE) signaling pathway measured by Nrf2-dependant transcriptional activity (AID 720636; active = well fitted curve in the direction sought with a large enough effect in the repeat runs; an effect the other way counts as inactive or inconclusive; also: potency is read from the fitted curve at half-maximal effect;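 as to activation: HepG2 cells with an ARE-driven luciferase reporter; % of control where 0% means no effect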)
Outline: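 ONE-Glo luminescence, read 30 min after reagent addition at room temperature, reflected ARE reporter activity in HepG2 cells that had been incubated with compound for 16 hr at 37 C in 1% dialyzed FBS.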

[10] = qHTS assay to identify small molecules that stimulate interleukin-8 (IL-8) secretion (AID 651758; active = well fitted activation curve with a large enough effect in the signal ratio; the % refers to the signal ratio; also: 0% is about no effect)
Outline: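 THP-1, 2000 cells/well; cpd 16 h, 37 C; add cryptate + XL665 anti-IL-8 Abs; RT 1-3 h; TR-FRET read.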

[11] = target: Nuclear receptor ROR-gamma (Homo sapiens) (UniProt P51449); test: qHTS assay for small molecule antagonists of the retinoid-related orphan receptor gamma (ROR-gamma) signaling pathway (AID 651802); also: nearly all actives have a fitted effect of over 60% in size; also: potency is read from the fitted curve at half-maximal effect
Chain of Nuclear receptor ROR-gamma (Homo sapiens) (P51449 whole entry, looked up): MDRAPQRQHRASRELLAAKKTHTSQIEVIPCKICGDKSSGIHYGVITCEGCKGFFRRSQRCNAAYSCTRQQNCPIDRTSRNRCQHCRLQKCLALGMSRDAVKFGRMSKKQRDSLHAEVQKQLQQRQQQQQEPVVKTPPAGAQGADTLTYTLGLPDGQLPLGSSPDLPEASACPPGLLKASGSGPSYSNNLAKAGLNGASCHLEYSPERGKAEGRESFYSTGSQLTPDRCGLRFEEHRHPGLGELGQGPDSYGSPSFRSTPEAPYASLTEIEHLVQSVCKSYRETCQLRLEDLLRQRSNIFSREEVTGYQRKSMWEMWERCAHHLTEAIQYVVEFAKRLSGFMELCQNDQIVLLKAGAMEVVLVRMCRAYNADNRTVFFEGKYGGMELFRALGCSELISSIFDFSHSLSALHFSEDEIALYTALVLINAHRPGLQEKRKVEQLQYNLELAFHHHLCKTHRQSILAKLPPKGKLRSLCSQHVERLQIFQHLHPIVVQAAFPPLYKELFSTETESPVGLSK
Outline: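 CHO cells with TET-inducible ROR-gamma and RORE-luciferase reporter, dosed then doxycycline-induced. After 16 h at 37C, One-Glo luminescence read; decreased signal indicates antagonism.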

[12] = target: Glutaminase kidney isoform, mitochondrial (Homo sapiens) (UniProt O94925); test: qHTS for Inhibitors of Glutaminase (GLS): LOPAC Validation (AID 624146); also: nearly all actives have a fitted effect of over 60% in size; also: potency is read from the fitted curve at half-maximal effect
Chain of Glutaminase kidney isoform, mitochondrial (Homo sapiens) (O94925 whole entry, looked up, canonical isoform): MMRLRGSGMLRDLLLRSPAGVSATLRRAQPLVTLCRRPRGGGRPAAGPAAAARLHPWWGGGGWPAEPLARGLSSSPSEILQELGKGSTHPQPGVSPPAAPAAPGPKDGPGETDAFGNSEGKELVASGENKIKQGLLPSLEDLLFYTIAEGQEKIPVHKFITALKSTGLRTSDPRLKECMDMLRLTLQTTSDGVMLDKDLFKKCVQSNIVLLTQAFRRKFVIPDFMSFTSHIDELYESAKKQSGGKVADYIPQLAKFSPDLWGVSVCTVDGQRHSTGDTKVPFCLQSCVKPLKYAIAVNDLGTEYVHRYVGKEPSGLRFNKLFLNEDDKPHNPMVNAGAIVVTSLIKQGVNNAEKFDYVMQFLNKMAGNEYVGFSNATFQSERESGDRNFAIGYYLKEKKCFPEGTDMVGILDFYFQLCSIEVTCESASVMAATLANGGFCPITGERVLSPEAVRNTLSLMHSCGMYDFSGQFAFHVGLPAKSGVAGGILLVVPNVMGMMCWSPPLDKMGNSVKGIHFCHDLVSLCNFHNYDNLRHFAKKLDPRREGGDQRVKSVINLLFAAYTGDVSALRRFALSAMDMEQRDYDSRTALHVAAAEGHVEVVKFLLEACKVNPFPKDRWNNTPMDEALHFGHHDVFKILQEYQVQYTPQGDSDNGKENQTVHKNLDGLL
Outline: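 Glutamate formation by hKGA was monitored fluorometrically using coupled glutamate oxidase, HRP and Amplex Red. Substrate was added as 1 mM L-glutamine solution; incubation was 30 min at RT after an initial read.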

[13] = qHTS of Trypanosoma Brucei Inhibitors: LOPAC Validation (AID 624147); also: 0% is about no effect
Outline: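 Screened from lowest to highest concentration, compounds were pinned into TbPYK/substrate mixtures, and ADP (130 uM final) was added. Plates sat at room temperature for 45 min prior to Kinase-Glo Plus detection by luminescence.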

[14] = target: Glucagon-like peptide 1 receptor (Homo sapiens) (UniProt P43220); test: qHTS of GLP-1 Receptor Agonists: LOPAC Validation (AID 624148);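 also: 0% is about no effect; higher luminescence signal means agonism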
Chain of Glucagon-like peptide 1 receptor (Homo sapiens) (P43220 whole entry, looked up): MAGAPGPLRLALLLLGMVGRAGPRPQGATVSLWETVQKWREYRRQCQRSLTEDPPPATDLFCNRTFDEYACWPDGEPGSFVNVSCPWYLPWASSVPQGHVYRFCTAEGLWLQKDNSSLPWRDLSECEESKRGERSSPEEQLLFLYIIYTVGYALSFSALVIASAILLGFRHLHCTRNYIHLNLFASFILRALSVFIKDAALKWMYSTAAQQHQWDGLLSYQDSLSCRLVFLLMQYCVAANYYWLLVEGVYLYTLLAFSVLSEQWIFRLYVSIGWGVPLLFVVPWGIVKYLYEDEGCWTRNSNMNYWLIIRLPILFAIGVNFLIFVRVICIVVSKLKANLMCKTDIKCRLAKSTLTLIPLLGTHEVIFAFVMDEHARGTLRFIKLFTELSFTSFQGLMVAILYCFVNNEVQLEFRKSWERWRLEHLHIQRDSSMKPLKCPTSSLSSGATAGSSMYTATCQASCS
Outline: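 HEK293 cells stably co-expressing a cAMP-responsive luciferase reporter and a hypersensitive GLP-1R were plated 12 h at 37 °C and exposed to compounds for 4-6 hr at 37 °C, 5% CO2. Luminescence was read 12 min after adding detection reagent.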

[15] = qHTS of Nrf2 Activators: LOPAC Validation (AID 624149); also: 0% is about no effect
Outline: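 AREc32_Fluc cells, 1000/well in OPTI-MEM with 5% FBS, grown overnight, then exposed to compounds for 24 hr at 37 deg C, 5% CO2. ARE-driven firefly luciferase read by Steady-Glo luminescence after 30 min at RT.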

[16] = HTS Assay for Allosteric Antagonists of the Human D2 Dopamine Receptor: Hit Validation in HTRF (AID 624455);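 also: stable D1 dopamine receptor cell line scored for blocking the D1 response; % is scaled to controls: 0 for no effect and ±100 for the full control effect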
Outline: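 Hit validation in cells stably expressing the D1 dopamine receptor, run in HTRF format. Compounds were tested for their ability to inhibit the D1-mediated response.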

[17] = target: Arylsulfatase A (Homo sapiens) (UniProt P15289); test: qHTS screen for enhancers of Arylsulfatase A (ASA1): LOPAC Validation Assay (AID 720538); also: potency is read from the fitted curve at half-maximal effect
Chain of Arylsulfatase A (Homo sapiens) (P15289 whole entry, looked up): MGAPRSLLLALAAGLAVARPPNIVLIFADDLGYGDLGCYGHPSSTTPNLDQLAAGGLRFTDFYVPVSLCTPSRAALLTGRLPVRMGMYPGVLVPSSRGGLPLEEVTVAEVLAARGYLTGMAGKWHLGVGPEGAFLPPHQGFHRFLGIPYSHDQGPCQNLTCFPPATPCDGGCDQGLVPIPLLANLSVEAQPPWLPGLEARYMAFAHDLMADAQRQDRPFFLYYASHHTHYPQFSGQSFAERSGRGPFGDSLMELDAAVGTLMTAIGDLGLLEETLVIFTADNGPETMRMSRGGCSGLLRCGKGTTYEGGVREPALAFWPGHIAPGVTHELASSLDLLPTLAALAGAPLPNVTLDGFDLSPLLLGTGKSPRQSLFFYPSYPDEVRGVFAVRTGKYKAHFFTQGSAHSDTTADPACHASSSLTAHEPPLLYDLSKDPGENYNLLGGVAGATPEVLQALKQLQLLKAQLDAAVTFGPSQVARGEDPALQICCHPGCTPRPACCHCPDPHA
Outline: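 Read-out: fluorescence at Ex=525/Em=598 nm after 1N NaOH final stop. Patient fibroblasts carrying ASA-I179S had 48h compound exposure, then 14h room-temperature pNCS hydrolysis (0.5mM final) in lysis buffer. Signal increase = enhanced activity.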

[18] = qHTS for compounds that reverse cellular toxicity of Amyloid beta (A-beta) peptide in yeast: LOPAC Validation Assay (AID 720559);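 also: plate controls were DMSO for no effect and equimolar ferric chloride plus clioquinol rescue for full effect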
Outline: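 OD600 growth readout after 48 hr at 30 C; A-beta-toxic yeast plus pinned compounds in medium. Normalization: DMSO = negative, equimolar FeCl3 + clioquinol = positive.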

[19] = qHTS for Activators of Parkin Expression: LOPAC Validation Assay (NLuc Reporter) (AID 720572;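 also: 0% = DMSO and 100% = positive control compound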)
Outline: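 Neuronal line stably carrying a FLuc/NLuc coincidence reporter under the Parkin promoter, seeded 24 h, then dosed in 7-point series for 24 h at 37 C. NLuc luminescence read after FLuc; normalized to DMSO and positive control (100%).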

[20] = qHTS for Activators of Parkin Expression: LOPAC Validation Assay (FLuc Reporter) (AID 720573;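 also: 0% = DMSO and 100% = positive control compounds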)
Outline: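 FLuc luminescence read-out from a neuronal line expressing a Parkin-promoter-driven coincidence reporter. Cells treated 24 h at 37 C, 5% CO2 with compounds at 7 concentrations; signal increase normalized to DMSO and positive control.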

c1cc2c(c(NC3=NCCN3)c1)CCCC2
inactive: Potency [1]

OC(c1ccccc1)(c1ccccc1)C1CN2CCC1CC2 (configuration not stated)
inactive: Potency [1]

CNC(=O)OCC[N+](C)(C)C
inactive: Potency [1]

O=Cc1ccco1
inactive: Potency [1] | Potency [2] | activation [3] -1.55% | activation [4] -0.614% | Potency [5] | Potency [6] | activation [7] -0.549% | max response [8] -1.43% | Potency [9]

F/C(COc1ccc2c(c1)[nH]c1ccccc12)=C1/CN2CCC1CC2
inactive: Potency [1]

O=S(=O)(O)c1cc(O)ccc1O
inactive: Potency [1]

ClC(Cl)(Cl)Cl
inactive: Potency [1] | Potency [2] | activation [3] -0.523% and 1.98% | activation [4] 2.09% and -0.921% | Potency [5] | Potency [6] | Potency [10] | activation [7] -0.636% and 0.214% | max response [8] -1.24% and -4.01% | Potency [11] | Potency [9]

O=[N+]([O-])c1cc(O)c(O)c([N+](=O)[O-])c1
inactive: Potency [13] | outcome [14] | Potency [15] | Potency [16] | outcome [18] | Potency [19] | outcome [20]
active: Potency [12] 12.6 µM | Potency [17] 19 µM

Nc1ccc(CCN2CCN(c3cccc(C(F)(F)F)c3)CC2)cc1
inactive: Potency [12] | Potency [13] | outcome [14] | Potency [15] | Potency [16] | Potency [17] | outcome [18] | Potency [19] | outcome [20]

C[N+](C)(C)CC#CCN1CCCC1=O
inactive: Potency [12] | Potency [13] | outcome [14] | Potency [15] | Potency [16] | Potency [17] | outcome [18] | Potency [19] | outcome [20]

COc1ccc2c(c1)[C@@]13CCCC[C@H]1[C@@H](C2)NCC3
inactive: Potency [12] | Potency [13] | outcome [14] | Potency [15] | Potency [16] | Potency [17] | outcome [18] | Potency [19] | outcome [20]

CC(C)CCON=O
inactive: Potency [1] | activation [3] -3.9% | Potency [5] | Potency [6] | Potency [10] | activation [7] -0.695% | max response [8] -0.247% | Potency [11] | Potency [9]

O=C/C=C/c1ccccc1
inactive: Potency [1] | activation [3] -1.3% and 1.6% | activation [4] -1.46% and -0.692% | Potency [5] | Potency [6] | activation [7] 2.17% and 1.64% | max response [8] 0.173% and 5.71% | Potency [11]

O=C1CCO1
inactive: Potency [1] | activation [4] -0.561% | Potency [5] | Potency [6] | activation [7] 1.44% | max response [8] -1.17% | Potency [11] | Potency [9]

NC(=O)c1ccc(OCC(O)CN2CC=C(c3ccc(F)cc3)CC2)cc1 (configuration not stated)
inactive: Potency [12] | Potency [13] | outcome [14] | Potency [15] | Potency [16] | Potency [17] | outcome [18] | Potency [19] | outcome [20]

[Cl-].[Cl-].[Hg+2]
active: Potency [1] 3.16 µM | Potency [2] 29.8 µM | Potency [11] 1.06 µM | Potency [9] 21.1 µM
inactive: activation [3] 5.15% | Potency [6] | activation [7] 1.68% | max response [8] -13.7%

O=c1[nH]c(=O)n(Cl)c(=O)n1Cl
inactive: Potency [1] | Potency [2] | activation [7] -2.06% | max response [8] 3.21% | Potency [9]

CC(=O)OCC1=C(C(=O)O)N2C(=O)[C@@H](NC(=O)CCC[C@@H](N)C(=O)O)[C@H]2SC1
inactive: Potency [12] | Potency [13] | outcome [14] | Potency [15] | Potency [16] | Potency [17] | outcome [18] | Potency [19] | outcome [20]

Oc1cc(Cl)c(Cl)cc1Cl
active: Potency [2] 42.2 µM | Potency [5] 47.3 µM | Potency [6] 47.3 µM | Potency [11] 23.7 µM
inactive: Potency [1] | activation [4] 1.51% and -0.218% | activation [7] 3.21% and 2.24% | max response [8] -3.77% and 0.0897% | Potency [9]

COC(=O)N1CCN(C(=O)Cc2ccc(Cl)c(Cl)c2)C(CN2CCCC2)C1 (configuration not stated)
inactive: Potency [12] | Potency [13] | outcome [14] | Potency [15] | Potency [16] | Potency [17] | outcome [18] | Potency [19] | outcome [20]

C=CCN1CC[C@]23c4c5ccc(O)c4O[C@H]2/C(=N/NC(=O)c2ccccc2)CC[C@@]3(O)[C@H]1C5
active: Potency [12] 14.1 µM
inactive: Potency [13] | outcome [14] | Potency [15] | Potency [16] | Potency [17] | outcome [18] | Potency [19] | outcome [20]

Clc1ccccc1Cl
inactive: Potency [1] | activation [4] -0.0325% | Potency [5] | Potency [6] | activation [7] -0.403% | max response [8] -2.32% | Potency [11] | Potency [9]

O=CC=O
inactive: Potency [1] | Potency [5] | Potency [6] | activation [7] -1.42% | max response [8] -5.03% | Potency [11] | Potency [9]

NCCCP(=O)(O)O
inactive: Potency [12] | Potency [13] | outcome [14] | Potency [15] | Potency [16] | Potency [17] | outcome [18] | Potency [19] | outcome [20]

CCOC(=O)c1ncn2c1[C@@H]1CCCN1C(=O)c1cc(OC)ccc1-2
inactive: Potency [12] | Potency [13] | outcome [14] | Potency [15] | Potency [16] | Potency [17] | outcome [18] | Potency [19] | outcome [20]
